MIN6 prolif – inducers of beta-cell replication in MIN6 cells | 330,000 compounds, 0.29% hits | AID 2380 | proliferation, % at 10 µM | MIN6 cells proliferation, ATPlite luminescence, 48 h; cells starved in 0.2% serum; 100% = growth in 10% serum;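 active = compounds whose signal lies at least 3.5 SD above the mean of all wells on their plate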
SMARCA2 activ – increases SMARCA2 function in MMTV reporter cells; 370,000 compounds, 1% hits; activation, % at 9.1 µM; AID 652017; MG213 cells, MMTV-luciferase reporter, dexamethasone, overnight; in the data active = activation above about 7.8%
Granule exo inh – blocks lytic granule exocytosis. TALL-104 LAMP-1 surface exposure, flow cytometry; cells stimulated with thapsigargin and PMA. inhibition, % at 10 µM. 360,000 compounds, 0.66% hits. AID 651702;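 active = inhibition above about 55%, limit read from the data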
JMJD2C inh – human JMJD2C demethylase inhibition. Q9H3R0. GST-JMJD2C(1-420) H3K9me3 demethylation, DELFIA europium. inhibition, % at 2.35 µM. 330,000 compounds, 0.069% hits. AID 2099;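 active = more than half of a compound's replicate wells show inhibition beyond 50%, single wells judged on their own value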;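 also: signal counts dimethyl H3K9 product captured on neutravidin plate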
Target sequence (Q9H3R0 1-420 limits assumed): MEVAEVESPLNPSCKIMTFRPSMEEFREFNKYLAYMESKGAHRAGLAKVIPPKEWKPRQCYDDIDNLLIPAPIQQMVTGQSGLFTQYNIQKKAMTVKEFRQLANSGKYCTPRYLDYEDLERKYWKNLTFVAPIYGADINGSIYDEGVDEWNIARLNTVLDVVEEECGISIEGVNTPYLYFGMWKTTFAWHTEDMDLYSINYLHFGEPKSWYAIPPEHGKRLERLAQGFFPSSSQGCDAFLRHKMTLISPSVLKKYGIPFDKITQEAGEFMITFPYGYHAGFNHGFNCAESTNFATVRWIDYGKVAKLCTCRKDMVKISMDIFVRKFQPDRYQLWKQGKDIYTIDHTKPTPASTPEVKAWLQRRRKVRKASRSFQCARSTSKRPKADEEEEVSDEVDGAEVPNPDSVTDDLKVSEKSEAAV
ALR H2O2 inh – human ALR oxidase inhibition via reduced H2O2 | P55789 | purified ALR, DTT oxidation, H2O2 HRP-luminol luminescence | inhibition, % (test concentration not listed) | 290,000 compounds, 3.8% hits | AID 485317;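 active = mean replicate inhibition above about 79%, with every replicate also reaching it, limit read from the data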
M18AAP inhibitor – blocks P. falciparum M18 aspartyl aminopeptidase; recombinant PfM18AAP, H-Glu-NHMec fluorogenic cleavage; inhibition, % at 7.35 µM; 290,000 compounds, 1.2% hits;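 active = inhibition above the campaign mean inhibition over all tested compounds plus 3 SD, cut at about 28% in these data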
SMARCA2 conf – confirmation of SMARCA2 (BRM) function activators | MG213 cells, MMTV-luciferase with dexamethasone, luminescence, overnight; MG213 cells expressing E1A, Rb sequestered; DMSO wells 0%, reference activator 100% | shares compounds with SMARCA2 activ | 3,500 compounds, 30% hits | activation, % at 9.1 µM;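 active = activation above its plate's cutoff, the mean activation of tested wells plus 3 SD, cut at about 7.9% in these data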
VP16 Luc act – GAL4-VP16 reporter activation counter-screen | shares compounds with SMARCA2 activ | HEK293 GAL4-VP16 pG5luc reporter, luciferase luminescence; scaled: DMSO wells 0%, SAHA wells 100% | activation, % at 9.1 µM | AID 686939 | 3,500 compounds, 41% hits;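 active = activation above the solvent-only control well mean plus 3 SD, averaged across control plates, cut at about 5.2% in these data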
Numbers stand for hits; . = inactive; / = no result given. An excerpt weighted towards active compounds, which were near 5.4% of everything screened.

SMILES	MIN6 prolif	SMARCA2 activ	Granule exo inh	JMJD2C inh	ALR H2O2 inh	M18AAP inhibitor	SMARCA2 conf	VP16 Luc act
COC(=O)C1CN(Cc2ccc(F)cc2)CCS(=O)(=O)N1Cc1cn(Cc2ccc(C)cc2)nn1 (stereo unspecified)	/	.	/	/	/	/	/	/
O=C(Nc1cccc(O)c1)c1c(O)c2ccccc2[nH]c1=O	.	10	.	.	.	.	.	9.3
CCN(c1cccc(C)c1)c1ncnc2nc[nH]c12	.	.	.	.	.	.	/	/
O=C1NC(=S)N/C1=C/c1cc2c(cc1[N+](=O)[O-])OCO2	.	11	.	.	.	.	.	.
Cc1nn(C)cc1/C=N/NC(=O)c1ccco1	.	9.1	.	.	/	.	.	.
Cc1ccc2nc(NC(=S)NC(=O)c3ccco3)sc2c1	/	17.0	.	.	.	.	9.5	15.1
CC(=O)C(Cl)C(=O)Nc1ccccc1 (stereo unspecified)	/	8.5	.	/	/	.	.	.
COC(=O)[C@]12C[C@H](CC(=O)NCCc3ccccc3OC)C(=O)N(CCc3ccc(OC)c(OC)c3)C1=C[C@H](C(C)(C)C)O[C@@H]2C	/	.	/	/	/	/	/	/
COc1ccc(CN2C[C@H](COCc3ccccc3)Oc3cccc(N4CCCC4)c3S2(=O)=O)cc1	/	.	/	/	/	/	/	/
Cc1ccc(/C=C/C2=NN(C)C(=O)CC2)cc1	.	8.3	.	.	.	.	.	6.6
O=C(COc1ccccc1Cl)OCC(=O)N1CCN(S(=O)(=O)c2ccccc2)CC1	.	11	.	.	.	.	.	.
CCCCC#Cc1ccccc1COC[B-](F)(F)F	/	17	/	/	/	/	7.9	5.9
O=C(O)c1ccc(CSc2nnnn2-c2ccc(F)cc2)cc1	.	.	.	.	.	.	/	/
CN(C)c1cccc(CNC(=O)c2csc([C@@H]3O[C@H](CO)[C@@H](O)[C@H]3O)n2)c1	/	8.3	.	/	/	/	.	.
CCc1ccc(CCNC(=O)OC2CCC23CCC(c2ccccc2)CC3)cc1 (stereo unspecified)	/	.	/	/	/	/	/	/
O=C(/C=C/c1ccco1)NCC(=O)N/N=C/c1ccc(Cl)cc1	.	.	.	.	.	.	/	/
Oc1ccccc1/C=N/N1CCCCC1	.	.	.	.	.	.	/	/
COCCNC(=O)[C@]1(C#N)CC(=O)N(C)[C@@H]1c1ccccc1	/	.	/	/	/	/	/	/
O=C(Cn1cnc2ccccc2c1=O)N1CCN(C(=O)C2CCCO2)CC1 (stereo unspecified)	/	.	/	/	/	/	/	/
CC1(C)CC(=O)C=C(Nc2ccccc2NC(=O)c2cc(Cl)ccc2F)C1	/	9.2	/	/	/	/	.	.
CC(=Nc1ccc(C)cc1C)c1sc2ccccc2c1O	.	15	.	.	/	.	.	11
COc1ccc(OC)c(S(=O)(=O)N2CCCCC2C(=O)N2CCN(Cc3ccc(F)cc3)CC2)c1 (stereo unspecified)	/	.	/	/	/	/	/	/
Cc1cccc(NC(=O)CN2C(=O)CCSc3ccccc32)c1C	/	.	/	/	/	/	/	/
Cc1ccc(-c2csc(NC(=O)CSc3nc4ccccc4c(=O)n3CCCN(C)C)n2)cc1	.	10.0	.	.	99.0	.	.	.
COC(=O)C1=C(C)N(Cc2ccccc2C(F)(F)F)C(=NCc2cc(OC)c(OC)c(OC)c2)NC1CCc1ccccc1 (stereo unspecified)	/	.	/	/	/	/	/	/
COc1cccc(NC(=O)CCc2c(C)nn(-c3ccc(N4CCOCC4)nn3)c2C)c1	.	10.6	.	.	.	.	.	.
COc1ccc2cc(-c3cccc4[nH]cc(C)c34)ccc2c1	/	.	/	/	/	/	/	/
CCOC(=O)Cc1cc(-c2ccccc2)nc2ccc3ccccc3c12	.	.	.	.	.	.	/	/
COc1ccc(-c2ccc3[nH]c4c(c3c2)CCN2C(=O)[C@@H]([C@H](C)O)[C@@H](N(C)C(=O)Nc3ccc(F)cc3)C[C@@H]42)cc1	/	.	.	/	/	/	/	/
Cc1ccc(C(=O)Nc2cccc(C(=O)N3CCOCC3)c2)cc1	.	16	.	.	.	.	8.3	.
